What follows are compounds tested on HepG2 (assay: GSK_TCMDC: Percent inhibition of human HepG2 cell line. Test compounds present at 10uM.).
Assay type: functional
Compound `CN(CCC(CCN1CCC(c2c[nH]c3ccccc23)CC1)c1ccccc1)C(=O)Nc1ccc(Cl)c(Cl)c1` (stereo unspecified) has an Inhibition of 50%.
In the case of `COc1nc2c(N3CCN(CCNCc4ccc5c(n4)NC(=O)CO5)CC3)ccnc2cc1F.Cl`, the Inhibition is reported as 18%.
In the case of `Cl.c1ccc2c(Nc3ccc(Oc4ccc(Nc5c6ccccc6nc6ccccc56)cc4)cc3)c3ccccc3nc2c1`, the Inhibition is reported as 21%.
Compound `CCN(CC)CCNc1ccnc2[nH]c3ccc(I)cc3c12` has an Inhibition of 14%.
For `Cc1cccc(-c2nn(-c3ccccc3)c3[nH]c(=O)c(CN4CCSCC4)cc23)c1`, the Inhibition was 0%.
`COc1ccc(C(=O)NCc2ccccc2-c2ccc(C(C)(C)C)cc2)cc1O` gave an Inhibition of 10%.

Reference: ChEMBL document CHEMBL1157539, “Thousands of chemical starting points for antimalarial lead identification” (Nature, 2010)
